Compound activity: PubChem BioAssay, National Center for Advancing Translational Sciences (NCATS)
HT1080NT lethal: kills 2HG-producing HT-1080-NT fibrosarcoma cells; HT-1080-NT fibrosarcoma viability, CellTiter-Glo ATP luminescence, 48 h; Potency, µM (top dose mostly 46.1 µM), for inactives: at the top dose activity, negative = less viability, usual class: cytotoxic; 360,000 compounds, 1.6% hits;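 also: NT is the 2HG producing partner of a matched IDH1 knockdown line; potency is read from the fitted curve at half-maximal effect; 0% = DMSO-treated cells and -100% = media-only wells without cells; nearly all actives have a fitted effect of over 55% in size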
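A 48-hour cytotoxicity screen used HT-1080-NT cells plated 2 hours before compound delivery. ATP-based CellTiter-Glo luminescence measured viability, normalized to DMSO and no-cell controls.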
HT1080 IDH1KD tx: kills HT-1080 cells with IDH1 knockdown. Potency, µM (series often up to 46.1 µM), inactives show at the highest dose activity, negative = toxicity, usual class: cytotoxic. HT-1080 IDH1 knockdown viability, ATP luminescence, 48 h. 360,000 compounds, 2% hits;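 also: potency is read from the fitted curve at half-maximal effect; 0% = DMSO wells and -100% = cell-free medium wells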
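IDH1KD HT-1080 cells, 750/well, RPMI + 5% FBS; compound pinned after 2 h settling; 48 h, 37 °C; CellTiter-Glo luminescence; % activity normalised to DMSO and no-cell wells; curves fitted, classed by r2 and efficacy.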
DT40 TDP1 no CPT: qHTS for Inhibitors of human tyrosyl-DNA phosphodiesterase 1 (TDP1): qHTS in cells in absence of CPT; 420,000 compounds, 15% hits; AID 686978, 2013; Potency, µM (series often up to 46.2 µM), for inactives: at the highest dose activity change, negative = growth inhibition, most hits filed as inhibitors; DT40 Tdp1-/- hTDP1 cells, no CPT, ATP luminescence, 48 h; also: potency is read from the fitted curve at half-maximal effect; nearly all actives have a fitted effect of over 55% in size
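No-CPT arm: Tdp1-/-;hTDP1 DT40 cells (400/well) plus compounds, incubated ≥48 hr at 37 °C. Readout CellTiter-Glo luminescence.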
IL-1B inflam inh: inflammasome signaling inhibition, IL-1 beta readout | THP-1 LPS/ATP IL-1B secretion, AlphaLISA, 16 h; hits give low values | activity change, % at 57.5 µM | 360,000 compounds, 4.7% hits; in the data active = activity change below about -50%; inconclusive = mostly about -30% to -49%
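THP-1 cells pretreated 1 hr with compounds (up to 57.5 uM final), then stimulated with LPS (250 ng/mL final) plus ATP (1.25 mM final); secreted IL-1B measured by AlphaLISA after 16 hr, decreased signal indicating inhibition.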
DT40 TDP1 CPT: DT40-hTDP1 cell growth loss with CPT; chicken DT40 Tdp1-/-;hTDP1 cells + 20 nM CPT, ATP luminescence, 48 h; Potency, µM (series often up to 46.2 µM), without a hit: top-dose activity change, negative = growth inhibition, usual class: inhibitors; 420,000 compounds, 12% hits; also: potency is read from the fitted curve at half-maximal effect; nearly all actives have a fitted effect of over 55% in size
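Cell growth measured by CellTiter-Glo luminescence after a minimum 48 h, 37 C compound exposure with 20 nM CPT in Tdp1-knockout DT40 cells stably expressing hTDP1, seeded 400/well; qHTS titration format.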
The depositor's hits bear a star. Most compounds without a hit are left out; they make up all but 19% or so of the library. Unless noted, calls follow the shape of the dose curve; as a rule, active = well fitted curve in the direction sought with a large enough effect; inconclusive = small, poorly fitted or top-dose-only effect, or another doubt; inactive = no such curve, though single readings can be large; an effect the other way counts as inactive or inconclusive. Unless noted, % is scaled to controls: 0 for no effect and ±100 for the full control effect.

Screening OC(c1cccc(F)c1)c1ncc(-c2ccc(Oc3ccccc3)cc2)[nH]1 (centres undefined) returned HT1080NT lethal 16µM*, HT1080 IDH1KD tx inconclusive, DT40 TDP1 no CPT inconclusive, IL-1B inflam inh -23 and DT40 TDP1 CPT inconclusive.
CCc1ccccc1NC(=O)CNC(=O)c1cccc(S(=O)(=O)N2CCN(Cc3ccccc3)CC2)c1 was read as HT1080NT lethal -2%, HT1080 IDH1KD tx 0%, DT40 TDP1 no CPT inconclusive, IL-1B inflam inh inconclusive and DT40 TDP1 CPT -28%.
For Nc1nc(-c2ccccc2)[nH]c(=O)c1N the results were HT1080NT lethal 1%, HT1080 IDH1KD tx 2%, DT40 TDP1 no CPT inconclusive, IL-1B inflam inh -14 and DT40 TDP1 CPT 26µM*.
`COc1cc(NS(=O)(=O)c2ccc(N)cc2)nc(C)n1` gave DT40 TDP1 no CPT 8% and DT40 TDP1 CPT 1%.
For O=C(Cn1nnc2c(cnn2-c2ccccc2)c1=O)NCc1cccs1 the results were HT1080NT lethal inconclusive, HT1080 IDH1KD tx inconclusive, DT40 TDP1 no CPT 23µM*, IL-1B inflam inh 18 and DT40 TDP1 CPT inconclusive.
COc1ccccc1Cn1c(C)c(C(=O)NCCC#N)sc1=O was read as HT1080NT lethal -7%, HT1080 IDH1KD tx inconclusive, DT40 TDP1 no CPT 4%, IL-1B inflam inh -20 and DT40 TDP1 CPT -11%.
CC1(C(=O)Nc2ccc3c(c2)OCO3)Cc2c(-c3ccc4c(c3)OCO4)ccnc2O1 (centres undefined) was read as HT1080NT lethal inconclusive, HT1080 IDH1KD tx 2.1µM*, DT40 TDP1 no CPT 2.3µM*, IL-1B inflam inh 82 and DT40 TDP1 CPT 1.8µM*.
For COCCCNC(=O)CC(c1cc(OC)c(OC)c(OC)c1)N1Cc2ccccc2C1=O (centres undefined) the results were DT40 TDP1 no CPT 7% and DT40 TDP1 CPT 0%.
Screening CCOc1ccccc1Nc1sc(C(=O)c2ccc(Cl)cc2)c(N)c1S(=O)(=O)c1ccccc1 returned DT40 TDP1 no CPT inconclusive and DT40 TDP1 CPT -30%.
CC(C)(C)OC(=O)NCCCC[C@H](NC(=O)c1nc[nH]c1C(=O)N1CCN(C(=O)OC(C)(C)C)CC1)C(=O)OC(C)(C)C was read as HT1080NT lethal -2%, HT1080 IDH1KD tx -8%, DT40 TDP1 no CPT 23µM*, IL-1B inflam inh -8 and DT40 TDP1 CPT inconclusive.
`Cc1sc2nc(CN3CCCCC3)nc(Nc3ccc4c(c3)OCCO4)c2c1C` gave HT1080NT lethal 11%, HT1080 IDH1KD tx 9%, DT40 TDP1 no CPT 2%, IL-1B inflam inh 0 and DT40 TDP1 CPT 0%.
Screening COc1cc(CN2C[C@@H](CO)O[C@@H](n3cnc4c(NCc5ccncc5)ncnc43)C2)cc(OC)c1OC returned HT1080NT lethal 4%, HT1080 IDH1KD tx 12%, DT40 TDP1 no CPT -3%, IL-1B inflam inh 20 and DT40 TDP1 CPT -8%.
`Cc1ccc(C(=O)N(CC(=O)NC2CCCC2)c2ccccc2C)s1` gave HT1080NT lethal 12%, HT1080 IDH1KD tx 2%, DT40 TDP1 no CPT inconclusive, IL-1B inflam inh -11 and DT40 TDP1 CPT inconclusive.
CC(C)(C)n1cnc2cc(NC(=O)c3cccs3)ccc21 was read as HT1080NT lethal -2%, HT1080 IDH1KD tx 0%, DT40 TDP1 no CPT 23µM*, IL-1B inflam inh -70* and DT40 TDP1 CPT inconclusive.
`O=C(COC(=O)c1ccccc1C(=O)OCC(=O)NCCc1c[nH]c2ccccc12)NCCc1c[nH]c2ccccc12` gave HT1080NT lethal inconclusive, HT1080 IDH1KD tx -23%, DT40 TDP1 no CPT 23µM*, IL-1B inflam inh -20 and DT40 TDP1 CPT inconclusive.
For COc1ccc(CNC2CCSc3ccccc32)cc1OC (centres undefined) the results were HT1080NT lethal -20%, HT1080 IDH1KD tx -6%, DT40 TDP1 no CPT inconclusive, IL-1B inflam inh inconclusive and DT40 TDP1 CPT inconclusive.
Screening O=C(NCC(=O)N1CCN(C(c2ccccc2)c2ccccc2)CC1)c1ccccc1F returned HT1080NT lethal -14%, HT1080 IDH1KD tx -1%, DT40 TDP1 no CPT 29µM*, IL-1B inflam inh -52* and DT40 TDP1 CPT inconclusive.
COc1ccc(-c2nc(CCNC(=O)Cc3ccc(F)cc3)cs2)cc1 was read as DT40 TDP1 no CPT 18µM* and DT40 TDP1 CPT 15µM*.
CCOC(=O)c1cnn(-c2ccc([N+](=O)[O-])cc2)c1N was read as HT1080NT lethal 1%, HT1080 IDH1KD tx 1%, DT40 TDP1 no CPT -13%, IL-1B inflam inh inconclusive and DT40 TDP1 CPT -19%.
CCOc1ccc(CCN2C(=O)C(=O)N([C@@H](Cc3ccccc3)CN3CCC[C@H]3CN3C(=O)C(=O)NC[C@@H]3Cc3ccc(O)cc3)C[C@@H]2Cc2ccc(O)cc2)cc1 was read as HT1080NT lethal -9%, HT1080 IDH1KD tx -5%, DT40 TDP1 no CPT inconclusive, IL-1B inflam inh -60* and DT40 TDP1 CPT inconclusive.
